# Screens from PubChem BioAssay.
# Many of the other results were omitted from the sample, so hits are more common in it than they were.
# nsP2pro primary = blocks chikungunya virus nsP2 protease peptide cleavage. AID 1964107. FRET peptide cleavage, nsP2pro, fluorescence 1 h. Q8JUX6. Potency, µM (doses to about 24.9 µM), for inactives: top-dose activity change, negative = inhibition, actives largely listed as inhibitors. 1.1% of 31,000 active; further: nearly all actives have a fitted effect of over 60% in size
#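 Purified recombinant nsP2pro (150 nM final) in 10 mM Tris-HCl pH 8.0 with 0.01% Tween 20 was preincubated 15 min at room temperature with compound (7 concentrations, up to 25 uM). FRET peptide 2 substrate (2.5 uM final) was then added; fluorescence was read after 1 h.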
# nsP2 cell sec = cell-based CHIKV nsP2 protease inhibition, secondary. shares compounds with nsP2pro primary. cell-based CHIKV nsP2 protease reporter assay. Potency, µM (top dose mostly 51.1 µM), inactives show top-dose activity change, negative = inhibition, usual class: inhibitors. 10% of 450 active. AID 1964100; further: nearly all actives have a fitted effect of over 70% in size
# CHIKV NSP2 FL = inhibits full-length CHIKV NSP2 enzyme; 39% of 410 active; Potency, µM (titrated, usually from 50.7 µM), without a hit: at the top dose activity change, negative = inhibition, usual class: inhibitors; Full-length CHIKV NSP2 protease enzymatic counterscreen; shares compounds with nsP2pro primary; further: nearly all actives have a fitted effect of over 65% in size
# Furin counter = selectivity counter-screen for CHIKV nsP2 protease inhibitors: human furin | Potency, µM (top dose mostly 50.6 µM), inactives show at the highest dose activity change, negative = inhibition, most hits filed as inhibitors | shares compounds with nsP2pro primary | AID 1964102 | Recombinant human furin enzymatic counterscreen, fluorogenic substrate | 6% of 410 active
# NS23 peptide cs = blocks CHIKV nsP2 protease cleavage of endogenous NS2/3 peptide. shares compounds with nsP2pro primary. Purified CHIKV nsP2 protease, endogenous NS2/3 peptide cleavage. Potency, µM (series often up to 51 µM), for the others: at the top dose activity change, negative = inhibition, usual class: inhibitors. 34% of 410 active. AID 1964103; further: nearly all actives have a fitted effect of over 55% in size
# Papain counter = selectivity counter-screen for CHIKV nsP2 protease inhibitors: papain. shares compounds with nsP2pro primary. purified papain protease activity, enzymatic inhibition. Potency, µM (highest dose often 51 µM), inactives show at the highest dose activity change, negative = inhibition, usual class: inhibitors. 5% of 410 active
# Target sequence (P00784 whole entry, looked up): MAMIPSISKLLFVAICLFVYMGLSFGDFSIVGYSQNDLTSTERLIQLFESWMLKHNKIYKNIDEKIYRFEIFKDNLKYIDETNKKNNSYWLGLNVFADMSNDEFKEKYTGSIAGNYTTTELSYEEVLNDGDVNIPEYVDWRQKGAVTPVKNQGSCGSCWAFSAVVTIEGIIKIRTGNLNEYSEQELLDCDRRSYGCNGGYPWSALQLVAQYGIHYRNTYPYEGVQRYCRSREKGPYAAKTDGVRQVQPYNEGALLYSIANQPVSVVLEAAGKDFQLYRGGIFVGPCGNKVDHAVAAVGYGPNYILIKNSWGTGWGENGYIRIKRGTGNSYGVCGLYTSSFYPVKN
# nsP2pro confirm = confirmation of CHIKV nsP2 protease inhibitors. CHIKV nsP2 protease enzymatic activity, qHTS. 43% of 410 active. shares compounds with nsP2pro primary. Potency, µM (titrated, usually from 25.5 µM), for the others: top-dose activity change, negative = inhibition, usual class: inhibitors. AID 1964105; further: nearly all actives have a fitted effect of over 75% in size
# HCV NS3 4A cs = HCV NS3/4A protease inhibition, counterscreen. shares compounds with nsP2pro primary. HCV NS3/4A protease biochemical counterscreen. Potency, µM (titrated, usually from 50.9 µM), usual class: inhibitors. 20% of 410 active. AID 1964106; further: nearly all actives have a fitted effect of over 55% in size
# Active calls of the source: *; i = inactive; ? = inconclusive; [ ] = remark or other dose. The call rests on the fitted dose curve. On the % scale 0 is the no-effect control and ±100 the full control effect; potency means the concentration at half of the fitted maximal effect.
SMILES,nsP2pro primary,others
CCOC(=O)Cn1cccc1-c1nc(-c2ccc(OC)cc2)c(-c2ccc(OC)cc2)s1,6.24µM*,nsP2 cell sec=-4.6%;CHIKV NSP2 FL=?;Furin counter=-10.0%;NS23 peptide cs=-3.1%;Papain counter=7.0%;nsP2pro confirm=10.2%;HCV NS3 4A cs=i
CCOC(=O)c1ccc(OCCN2C[C@H](O)[C@@H](O)[C@H](O)[C@H]2CO)cc1,?,nsP2 cell sec=-3.9%[17.6 µM];CHIKV NSP2 FL=?;Furin counter=14.2µM*;NS23 peptide cs=-15.5%[17.2 µM];Papain counter=-14.2%[17.2 µM];nsP2pro confirm=?;HCV NS3 4A cs=i
CCCCCC1CC1CC1CC1CCCCCCCC(=O)O (stereo not given),53.8%[10 µM],
CC(=O)c1cccc(NC(=O)OC[C@H]2C[C@@H]3CCN2C[C@@H]3c2cc(C3CCCC3)nc(C)n2)c1,i,
O=C(COc1ccccc1)N[C@H]1CO[C@H]2[C@@H]1OC[C@@H]2Nc1nccc(-c2cccs2)n1,-12.4%,
CCN1CCC(N2CCCC(N3CCN(c4cccc(Cl)c4)CC3)C2)CC1 (stereo not given),i,
CC(C)(C)n1cnc2cc(C(=O)N3CCCCC3)ccc21,4.0%,
CC1(C)CCC[C@@]2(C)[C@H]1[C@H](O)C=C1COC(=O)[C@@]12O,-13.4%,
Cc1ccc(C2(O)CCN(CCCC(=O)c3ccc(F)cc3)CC2)cc1,-10.5%,
O=C(O)c1cc(N=Nc2ccc(O)c(C(=O)O)c2)ccc1O,-17.7%,
O=C(NCC1CN(S(=O)(=O)c2cccnc2)CC12CCOCC2)N1CCCC1 (stereo not given),-1.2%,
CCn1cc(-c2cccc(C(F)(F)F)c2)c2sc(C(N)=NC3CCS(=O)(=O)CC3)cc2c1=O,36.6%,
O=C(O)CSc1nnc(Br)n1-c1ccc(C2CC2)c2ccccc12,1.2%,
O=S(=O)(Nc1ccc(S(=O)(=O)Nc2nccs2)cc1)c1ccc2ccccc2c1,i,
COCCN1CCC(CN(Cc2ccncc2)C(=O)C2CC23CCCC3)CC1 (stereo not given),i,
Cc1cccc(-n2cnc3cc(C(=O)N4CCC(C#N)CC4)ccc32)c1,0.7%,
CN1CCN(c2ccc(NC(=O)c3cccs3)cn2)CC1,-10.1%,
CN(CC(=O)O)c1ncnc2ccc(-c3ccc4c(c3)OCO4)cc12,4.5%,
COc1ccc(C(=O)N2CCOC3(CCN(C(=O)CCN)CC3)C2)cc1,-10.3%,
Cc1nc(C2CCCN2Cc2ccc(-c3ccn[nH]3)o2)cs1 (stereo not given),8.91µM*,nsP2 cell sec=13.7%;CHIKV NSP2 FL=?;Furin counter=-3.0%;NS23 peptide cs=?;Papain counter=-5.6%;nsP2pro confirm=?;HCV NS3 4A cs=?
Brc1ccc(CN2CCc3nc(N4CCN(c5ncccn5)CC4)ncc3C2)cc1,33.4%,
COC(=O)c1ccccc1NC(=O)Cn1c(CCC(=O)O)ccc1-c1cccs1,2.1%,
CNC(=O)c1ccc(-c2cnc3cnc(C(=O)N(C)c4ccc(Cl)cc4)cn23)cc1,-3.3%,
COC(=O)C1(O)C(OC(C)=O)CCC2C3(CC(c4ccoc4)OC3=O)C(C)=CCC21C(=O)OC (stereo not given),1.92µM*,nsP2 cell sec=-7.4%[17.6 µM];CHIKV NSP2 FL=-15.1%[17.3 µM];Furin counter=-3.3%[17.3 µM];NS23 peptide cs=i;Papain counter=-7.1%[17.2 µM];nsP2pro confirm=36.2%[8.62 µM];HCV NS3 4A cs=i
O=C(Nc1ccc(Cl)cc1)C1CCCN(C(=O)c2cccc(-c3ccco3)c2)C1 (stereo not given),7µM*,nsP2 cell sec=?;CHIKV NSP2 FL=-19.0%;Furin counter=-8.2%;NS23 peptide cs=-24.2%;Papain counter=-15.5%;nsP2pro confirm=?;HCV NS3 4A cs=i
SMILES,nsP2pro primary,others
O=C(Nc1ccccc1F)C1CCCN(Cc2cccc(-c3cccs3)c2)C1 (stereo not given),i,
COc1ccccc1C1N=C(Nc2nc3ccccc3o2)NC2=C1C(=O)CCC2 (stereo not given),0.1%,
O=C(Nc1cccc(F)c1)c1cc(-c2ccc[nH]2)n[nH]1,88.2%,
CC(=O)OC[C@]12C[C@H](O)C(C)=C[C@H]1O[C@@H]1[C@H](O)[C@@H](O)[C@@]2(C)[C@]12CO2,-1.7%,
Cc1cc(CCCOc2c(C)cc(-c3noc(C(F)(F)F)n3)cc2C)on1,?,nsP2 cell sec=-6.6%;CHIKV NSP2 FL=21.1%;Furin counter=-16.5%;NS23 peptide cs=0.0%;Papain counter=-9.2%;nsP2pro confirm=-14.1%;HCV NS3 4A cs=i
CCCCN(CCCC)C(=S)[S-].CCCCN(CCCC)C(=S)[S-].[Zn+2],0.556µM*,nsP2 cell sec=?;CHIKV NSP2 FL=0.231µM*;Furin counter=7.3µM*;NS23 peptide cs=1.63µM*;Papain counter=4.11µM*;nsP2pro confirm=0.356µM*;HCV NS3 4A cs=i
C=C1C(=O)O[C@@H]2[C@H]3C(=C)[C@@H](O)C[C@H]3C(=C)C[C@@H](O)[C@@H]12,34.7%,
CC(C)c1nn2c(=O)cc(COC(=O)Cc3ccccc3)nc2s1,-16.9%,
Cc1ccc(S(=O)(=O)c2ccc([N+](=O)[O-])cn2)cc1,0.355µM*,nsP2 cell sec=2.06µM*;CHIKV NSP2 FL=1.46µM*;Furin counter=11.6µM*;NS23 peptide cs=1.83µM*;Papain counter=-15.5%;nsP2pro confirm=0.565µM*;HCV NS3 4A cs=2.91µM*
CC[C@H](C)[C@@H]([C@@H](CC(=O)N1CCC[C@H]1[C@H](OC)[C@@H](C)C(=O)NCCc1ccccc1)OC)N(C)C(=O)[C@@H](NC(=O)[C@H](C(C)C)N(C)C)C(C)C,-3.6%,
CO[C@H]1C(=O)N(C(C)C)[C@H]1C1CCN(S(=O)(=O)c2ccc3c(c2)CCC3)CC1,i,
Cc1ccc(C)c(N2CCN(c3ccc(NC(=O)c4cccs4)cc3C(=O)O)CC2)c1,5.62µM*,nsP2 cell sec=3.6%;CHIKV NSP2 FL=?;Furin counter=-22.6%;NS23 peptide cs=16.3µM*;Papain counter=6.7%;nsP2pro confirm=7.98µM*;HCV NS3 4A cs=4.11µM*
O=C1Nc2ccccc2/C1=C/c1cc(O)ccc1O,7.85µM*,nsP2 cell sec=?;CHIKV NSP2 FL=?;Furin counter=?;NS23 peptide cs=23.1µM*;Papain counter=-11.5%;nsP2pro confirm=7.98µM*;HCV NS3 4A cs=10.3µM*
O=C(c1ccc2c(c1)ncn2-c1cccc(Cl)c1)N1CCCCC1,-14.3%,
CSCC[C@H](NC(C)=O)C(=O)O,-15.3%,
CCCCN(C)C(=O)c1c(C)sc2ccn(CCC)c(=O)c12,-16.9%,
COc1ccc(NC(=O)/C=C\C(=O)N(c2ccc(C(C)C)cc2)C(C(=O)NCc2ccco2)c2ccc(F)cc2)cc1 (stereo not given),-19.2%,
NCCCC(=O)N1CCC2(CC1)CN(C(=O)c1ccc(Cl)cc1)CCO2,-17.8%,
O=C(Nc1cccc(Nc2cc(Nc3cccc(C(F)(F)F)c3)ncn2)c1)C1CC1,40.3%,
COc1ccccc1NC(=O)c1c(NCc2ccc(OC)c(OC)c2OC)sc2c1CCC2,-23.5%,
Cc1ccc(C)c(N2CCN(C(c3ccc(F)cc3)c3nnc(-c4ccccc4)o3)CC2)c1 (stereo not given),?,nsP2 cell sec=-2.9%;CHIKV NSP2 FL=20.6µM*;Furin counter=-6.3%;NS23 peptide cs=?;Papain counter=-10.2%;nsP2pro confirm=?;HCV NS3 4A cs=11.6µM*
Cn1c(=O)n(C)c2cc(N3CCCC3)c(NC(=O)Nc3ccccc3)cc21,-12.1%,
C=C1/C(=C/C=C2\CCC[C@]3(C)[C@@H]([C@H](C)CCCC(C)(C)O)CC[C@@H]23)C[C@@H](O)[C@@H](OCCCO)[C@@H]1O,1.8%,
